For the experiment, the system named is THRa:RXRa (NR concentration 90 nM, RXRa partner concentration 90 nM). The experiment can be described thus: PBM binding z-score (relative to random genomic background probes); higher = stronger binding; sequences stand for … in GC…GCGATTGACAGCGTAGAATGAAGG
Put shortly:
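Regression normalization was applied to scanned fluorescence from custom Agilent 4×180K protein-binding microarrays. Before scanning, arrays were incubated 1 h with ligand-free nuclear receptor dimers, and binding was detected with antibodies against each partner (one per run). Binding z-scores use the random background probes as reference.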
For the sequence CTATGTAGTTTAAGGGGGTCATTCAGTTTGAAAG, the PBM binding z-score is 3.79.
On to GTACCAAGGTGAATAGGTCGTTGATGAGTAGGCG, for which the PBM binding z-score is 1.79.
Under ATGGAAAGGTCGTGAGGTGAGTATACAGAAAGGC stands 3.82; under AGAATGAGGTTACCAGAGATCAGGGAAACGCTTG, 3.28; under CAAAGTAGGTCACGAAAGGTCAAAGTCGAATGAC, 4.95.
TCGAGTAGGTTACGGGGGCCTTCAGGGATGAAGA returned a PBM binding z-score of 1.95.
Then CCGAGTAGGTTCCGAGGGGGCATTCAGTGCGAAT, with 2.38; and AGAATGAGGTTAAGATTAGGGAAACAGAATACAT, with 2.63; and ATATGTATGTTAGGGTCATTCAGAAAGTAGGGAA, with 4.06.
With ATATCTAGGTTAGGGTCATTCAGAAAGTAGGGAA, the PBM binding z-score amounted to 4.14.
As for CGAACTAGGTCACCAGGACAGTCAAGAGGTTGGA, the PBM binding z-score stood at 3.46.
As to CAAACTAGGTCACGAAAGGTCAAAATCGAATGAC, the PBM binding z-score is 4.89.
Under AGTCAGAGTTCATCTAGGTAACGTAAGATATGCT stands 3.14; under CAAAATAGGTCAAGGTCAAAGTCGGTTTGTGCCA, 4.48; under TCGCGTAGGTTACGGGGGCATTCAGGGATGAAGA, 3.93.
Then CCTGCTAGGTCTATGGTCAGCTAAAGCAGCTCGC, with -0.0563; and CCGAGTAGCTTACGAGGGGGCATTCAGTGCGAAT, with 1.8.
AGATTGAGGTTACCAAAGATCAGGGAAACGCTTG came in with a PBM binding z-score of 2.91.
Under GGAACGAGCGCAAAGTTGATAGCATCTGTCGACG stands -0.823; under TCTAGTTGGTCAAAGGTCAAACACTCGAAATGCG, 4.04.
Then CTATGTAGGTTAAGGGGGTCGTTCAGTTTGAAAG, with 2.7.
Under TATACAGGATCAAAGGCCAGAGTACGAATGTCGA stands -0.0517.

Values taken from the supplement of paper PMC6555819.
